Measured values reported in PubChem BioAssay (Tox21).
“And” between values parts separate entries of the source, which are not always exact repeats. Equal values may be shown once. Inconclusive results are not listed. Where a call stands in place of a potency, no number is given. Some structures have more than one record in an assay (separate samples or runs), and their calls can disagree. The source made the active and inactive calls. Unless noted, calls come from the whole dose curve; as a rule, active = well fitted curve in the direction sought with a large enough effect in the repeat runs; inconclusive = weak or mixed curves; inactive = no such curve, though single readings can be large; an effect the other way counts as inactive or inconclusive.

How the values were obtained:
[1] = qHTS assay for small molecules that induce genotoxicity in human embryonic kidney cells expressing luciferase-tagged ATAD5 (AID 651632); note: nearly all actives have a fitted effect of over 15% in size; note: potency is the fitted concentration of half-maximal effect
In short: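 Test compounds were delivered by pin tool onto HEK293T reporter cells (2,000/well) expressing ATAD5 fused to luciferase. After 16 hr at 37C, 5% CO2, Amplite was added for 30 min at room temperature and luminescence was measured.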

[2] = qHTS assay for small molecule agonists of the p53 signaling pathway - cell viability (AID 651633; calls by dose curve; note: nearly all actives have a fitted effect of over 30% in size; note: potency is the fitted concentration of half-maximal effect)
In short: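 p53RE-bla cells, seeded at 4,000 per well and rested 5 h at 37 C/5% CO2, received compounds in DMSO for 16 h at 37 C. CellTiter-Glo was then added, and luminescence was read after 30 min at room temperature to gauge cytotoxicity.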

[3] = qHTS assay for small molecule disruptors of the mitochondrial membrane potential - cell viability (AID 720634; calls by dose curve; note: nearly all actives have a fitted effect of over 20% in size; note: potency is the fitted concentration of half-maximal effect)
In short: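 Same-well counter-screen: following the MMP dye addition, CellTiter-Glo was added to 1 hr compound-treated HepG2 cells and luminescence read after 30 min at room temperature.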

[4] = qHTS assay for small molecule disruptors of the mitochondrial membrane potential (AID 720635); note: potency is the fitted concentration of half-maximal effect
In short: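 HepG2 cells (2,000/well) attached overnight at 37C, then took compound for 1 hr at 37C, 5% CO2. Mito-MPS dye was added for 30 min; fluorescence was read at 490/535 nm (monomers) and 540/590 nm (aggregates).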

[5] = qHTS assay to test for compound auto fluorescence at 590 nm (red) in HepG2 cells (AID 720674)
In short: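 Compound auto-fluorescence is scored relative to Rose Bengal sodium, measured at 540/590 nm in live HepG2 cultures after 1 hr compound contact (37 C, 5% CO2).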

[6] = qHTS assay to test for compound auto fluorescence at 535 nm (green) in HepG2 cells (AID 720675); note: potency is the fitted concentration of half-maximal effect
[7] = qHTS assay to test for compound auto fluorescence at 590 nm (red) in HEK293 cells (AID 720679)
In short: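 Each well held 2,000 HEK293 cells in medium containing 10% dialyzed FBS. Following 4-5 hr attachment at 37C, 23 nL test compound or DMSO was added; plates sat overnight, and red fluorescence (540/590nm) was recorded.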

[8] = qHTS assay to test for compound auto fluorescence at 460 nm (blue) in HEK293 cells (AID 720678)
In short: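 Cells were seeded and left to adhere for 4-5 hr at 37C. Compounds were then pin-transferred. After an overnight incubation at 37C under 5% CO2, intrinsic fluorescence at 405/460 nm was measured and referenced to triamterene.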

[9] = qHTS assay for small molecules that induce genotoxicity in human embryonic kidney cells expressing luciferase-tagged ATAD5 - cell viability (AID 651634; calls by dose curve; note: nearly all actives have a fitted effect of over 25% in size; note: potency is the fitted concentration of half-maximal effect)
In short: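 Quantitative high-throughput format. HEK293T cells expressing ATAD5 fused to luciferase were plated at 2,000 cells/well and treated 15.5 hr with compound versus DMSO. Viability was determined by fluorescent live-cell protease substrate, 30 min at 37C.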

Row | SMILES | Potency [1] | Potency [2] | Potency [3] | Potency [4] | outcome [5] | Potency [6] | outcome [7] | Potency [8] | Potency [9]
1 | COc1ccc(COC(C)=O)cc1 | inactive | inactive | inactive | inactive | inactive | inactive | inactive | – | –
2 | Oc1ccc(Cl)cc1Cc1cc(Cl)ccc1O | inactive | 18.8 µM (active) and 55.5 µM (active) and 43.3 µM (active) | – | 1.88 µM (active) and 1.24 µM (active) and 1.22 µM (active) | – | inactive | – | inactive | –
3 | CC(C)CCCCCCc1ccc(O)cc1 | inactive | 62.2 µM (active) | – | 5.31 µM (active) and 1.56 µM (active) and 5.45 µM (active) | inactive | inactive | inactive | inactive | –
4 | COc1ccc(CCN(C)CCCC(C#N)(c2ccc(OC)c(OC)c2)C(C)C)cc1OC (stereo unspecified) | inactive | inactive | – | – | – | inactive | – | inactive | inactive
5 | CC(N)=O | inactive | inactive | inactive | inactive | – | inactive | – | inactive | –
6 | Nc1ccc(O)cc1 | – | 26.6 µM (active) and 30.6 µM (active) and 31.8 µM (active) | 31.8 µM (active) | 841 nM (active) and 3.06 µM (active) and 897 nM (active) | inactive | inactive | inactive | – | –
7 | O=C(O[C@@H]1Cc2c(O)cc(O)cc2O[C@@H]1c1cc(O)c(O)c(O)c1)c1cc(O)c(O)c(O)c1 | inactive | inactive | – | 27.4 µM (active) | inactive | inactive | inactive | inactive | –
8 | CCCOC(=O)c1cc(O)c(O)c(O)c1 | inactive | inactive | inactive | 23.7 µM (active) and 48.3 µM (active) and 48.6 µM (active) | – | inactive | inactive | – | –
9 | CCn1c2ccccc2c2cc(N)ccc21 | inactive | inactive | inactive | 27 µM (active) and 24.3 µM (active) and 7.7 µM (active) | – | inactive | inactive | – | –
10 | NNCCc1ccccc1 | inactive | – | – | inactive | inactive | inactive | inactive | inactive | inactive
11 | Nc1nc(=S)c2[nH]cnc2[nH]1 | inactive | – | inactive | inactive | inactive | inactive | inactive | inactive | –
12 | Cc1ccc(S(=O)(=O)Oc2ccc(N=Nc3ccc(-c4ccc(N=Nc5c(O)ccc6cc(S(=O)(=O)O)cc(S(=O)(=O)O)c56)c(C)c4)cc3C)cc2)cc1 | – | inactive | inactive | – | inactive | inactive | inactive | – | 54.7 µM (active) and 20 µM (active)
13 | CCN(CC)C(=S)SSC(=S)N(CC)CC | 11.9 µM (active) and 61.1 µM (active) and 13.7 µM (active) | – | – | 7.7 µM (active) and 7.02 µM (active) | inactive | inactive | – | inactive | –
14 | O=C(O)c1cccc(C(=O)O)c1 | – | inactive | inactive | inactive | – | inactive | inactive | inactive | –
15 | CCCCCC(=O)O[C@]1(C(C)=O)CC[C@H]2[C@@H]3CCC4=CC(=O)CC[C@]4(C)[C@H]3CC[C@@]21C | inactive | 26.6 µM (active) and 54.1 µM (active) | – | 11.9 µM (active) and 15.2 µM (active) | inactive | inactive | – | inactive | –
16 | O=C1NCC2(CCN(CCc3ccccc3)CC2)O1 | inactive | inactive | – | – | – | inactive | inactive | inactive | –
17 | COc1ccc(CCN2CCC(Nc3nc4ccccc4n3Cc3ccc(F)cc3)CC2)cc1 | – | 26.6 µM (active) and 11.1 µM (active) | – | – | – | inactive | inactive | inactive | 26.6 µM (active) and 44.2 µM (active)
18 | CCc1cc(C(C)(C)C)c(O)c(C(C)(C)C)c1 | inactive | 15.5 µM (active) and inactive | inactive | 15.5 µM (active) and 30.6 µM (active) | – | inactive | inactive | – | –
19 | Cc1ccc(-c2cc(C(F)(F)F)nn2-c2ccc(S(N)(=O)=O)cc2)cc1 | inactive | 54.3 µM (active) | 11.9 µM (active) and 12.1 µM (active) and 30.6 µM (active) | 11.9 µM (active) and 7.66 µM (active) and 21.7 µM (active) | inactive | inactive | inactive | inactive | –
20 | O=C1OC2(c3ccc(O)cc3Oc3cc(O)ccc32)c2ccccc21 | inactive | – | inactive | 84.1 nM (active) and 61.1 nM (active) | inactive | 3.16 µM (active) and 2.51 µM (active) and 3.98 µM (active) | inactive | inactive | –
21 | CCCCCCCCCCCC[N+](C)(C)C | inactive | – | – | 61.1 µM (active) | inactive | inactive | inactive | inactive | inactive
22 | CC(C)(C)c1cc(C(C)(C)C)c(O)c(C(C)(C)C)c1 | inactive | 34.4 µM (active) | inactive | 17.2 µM (active) and 27.3 µM (active) | inactive | inactive | – | inactive | –
23 | c1ccc2cc3c(ccc4ccccc43)cc2c1 | 68.8 µM (active) | inactive | – | – | inactive | inactive | inactive | inactive | –
24 | Nc1ccc2cc3ccccc3cc2c1 | 27.8 µM (active) | inactive | inactive | 1.39 µM (active) and 1.37 µM (active) | inactive | inactive | inactive | – | –
25 | O=C(Oc1ccccc1)c1ccccc1O | inactive | – | – | inactive and 54.5 µM (active) | inactive | inactive | inactive | inactive | inactive
26 | O=C1Nc2ccccc2C1(c1ccc(O)cc1)c1ccc(O)cc1 | inactive | – | inactive | 13.7 µM (active) | inactive | inactive | inactive | inactive | inactive
27 | CC(C)(C)c1ccc(O)c(C(C)(C)C)c1 | inactive | 60.9 µM (active) and 48.6 µM (active) | 24.2 µM (active) | 2.72 µM (active) and 3.06 µM (active) | inactive | inactive | – | – | –
